# Source: PubChem BioAssay
# The list is not random: actives were taken first. Their share in the collection is about 3.6%.
# BoNT F protease = inhibitors of Botulinum neurotoxin F light chain protease; Multiplex microsphere protease cleavage assay, flow cytometry; actives 0.22% (n = 360,000); AID 588497; inhibition, % at 10 µM; in the data active = inhibition above about 35%, passing the limit was not always enough; inconclusive = no clear call, values can overlap the other calls; also: plate controls were buffer without enzyme for full effect and enzyme alone for no effect
# Anthrax LF inh2 = anthrax lethal factor protease inhibition | multiplex microsphere protease cleavage assay, LF | actives 0.12% (n = 360,000) | inhibition, % at 10 µM | P15917; also: plate controls were buffer without enzyme for full effect and enzyme alone for no effect
# Autofluor counter = flagged as autofluorescent in microsphere protease counterscreen. AID 624483. actives 3.1% (n = 360,000). fluorescence intensity (no concentration beside the values). compound autofluorescence counterscreen, microsphere flow cytometry; stronger effect = higher value; in the data active = fluorescence intensity above about 16000; inconclusive = no clear call, values can overlap the other calls
# SARS 3CLpro inh = SARS-CoV 3CLpro protease inhibition; recombinant SARS-CoV 3CLpro, quenched FRET peptide cleavage; P0C6X7; actives 0.14% (n = 290,000); inhibition, % at 6 µM; in the data active = inhibition above about 12%
# BJeLR lethal = kills HRASV12-expressing BJeLR cells; BJeLR (HRASV12) viability, CellTiter-Glo ATP luminescence, 48 h; inhibition, % (test concentration not listed); actives 0.17% (n = 300,000); in the data active = inhibition above about 50%; inconclusive = no clear call, values can overlap the other calls
# BoNT-A LC inh2 = BoNT A light chain protease inhibition; multiplex microsphere protease substrate cleavage, flow cytometry; inhibition, % at 10 µM; actives 0.17% (n = 360,000); AID 588499; also: plate controls were buffer without enzyme for full effect and enzyme alone for no effect
# * hit, by the source's call; u = inconclusive; x = not tested or not shown. Rule as the data show it, unless noted: active = inhibition above about 30%; inconclusive = no clear call, values can overlap the other calls; inactive = below that.
SMILES,BoNT F protease,Anthrax LF inh2,Autofluor counter,SARS 3CLpro inh,BJeLR lethal,BoNT-A LC inh2
CC1(C)Cc2cccc(OCC(=O)Nc3ccccc3C(F)(F)F)c2O1,9,-2,u,4,-6,-5
Cc1cccc(C(=O)NCCc2nnc(SCC(=O)Nc3nc(C)cs3)n2C)c1,16,-13,16360*,4,4,u
N#Cc1nc(Cc2ccccc2)oc1N1CCN(c2ccccc2)CC1,-7,-4,10460,0,2,0
Cc1cc(C)c(C)c(S(=O)(=O)NCC(=O)Nc2sc3c(c2C(N)=O)CCCC3)c1C,7,1,2204,-2,11,1
COc1ccc(C(=O)Nc2cccc(C(=O)Nc3cc(C)ccn3)c2)cc1,-14,7,3405,x,x,-2
Cc1ccc2c(c1)CC1(CN2C)C(=O)NC(=O)N(c2cc(C)ccc2C)C1=O (stereo unspecified),3,-1,22449*,-1,-3,1
CN(C)c1ccc(N/C=C/C(=O)c2ccc(F)cc2)cc1,7,-2,20250*,2,5,u
CC(c1ccccc1)N1CC(C(=O)Nc2ccc(F)cc2)CC1=O (stereo unspecified),7,2,5590,x,x,1
COc1cccc(-n2c(CCn3nc(C)c([N+](=O)[O-])c3C)n[nH]c2=S)c1,-8,-1,2079,1,-11,-1
CCc1ccccc1Nc1nc(N)nc(COC(=O)c2cccn2C)n1,-5,0,21076*,0,4,-1
O=[N+]([O-])c1ccc(Sc2cccc3cccnc23)c([N+](=O)[O-])c1,6,-2,20643*,5,x,u
CCSc1nc(O)c(CC)c(=O)n1C(C)CC (stereo unspecified),3,0,22314*,4,-7,0
CCOc1ccc(-c2nnn(CC(=O)NCc3ccco3)n2)cc1,-2,-2,19976*,-4,-7,u
O=C(CN1CCOCC1)N1CCCc2ccccc21,-8,-3,4574,4,-5,-1
COC(=O)c1cc(NC(=O)c2ccc(OC)cc2)c(=O)oc1C,-4,0,4881,0,3,-1
CC1CCN(CC(=O)Nc2cccc(Cl)c2)CC1,-1,-6,4061,1,-3,0
CCCCCOC(=O)C(C)Sc1n[nH]c(=O)[nH]c1=O (stereo unspecified),0,-2,2240,1,0,0
C(=C\c1ccccc1)/CSc1nnc(-c2ccncc2)n1Cc1ccco1,-3,-1,2992,4,2,0
Cc1cccc(OCCCc2c(C)n[nH]c2C)c1,1,0,22053*,-1,5,u
CCn1c(SCC(=O)NC2(C#N)CCCCC2)nc2ccccc2c1=O,-3,-1,6302,x,0,-5
CCCCNC(=O)COn1nnc2ccc(S(=O)(=O)N3CCOCC3)cc21,u,-2,7369,x,-4,-8
Cc1c(Cc2c(C)n(C)n(-c3ccccc3)c2=O)c(=O)n(-c2ccccc2)n1C,1,-2,1991,0,-1,0
COc1cc(NC(=S)N2CCCCC2C)cc(OC)c1OC (stereo unspecified),0,0,2508,0,-11,1
O=C(NCc1cccc(Cl)c1)c1ccc2c(c1)OCO2,0,1,21016*,6,-10,u
CCOc1ccccc1N1CCN(C(=O)c2ccccc2SCC(=O)N2CCCC2)CC1,-2,-1,5898,3,-8,0
SMILES,BoNT F protease,Anthrax LF inh2,Autofluor counter,SARS 3CLpro inh,BJeLR lethal,BoNT-A LC inh2
O=C(COc1ccc(Br)cc1Br)NC(=S)N1CCCc2ccccc21,7,31*,5356,-2,-6,24
O=C(CSc1nnc(-c2ccc(Br)cc2)o1)Nc1cccc2ccccc12,2,0,23146*,-1,-15,2
CCOC(=O)C1CCCN(CCC(=O)Nc2c(C(=O)OC)[nH]c3cc(OC)ccc23)C1 (stereo unspecified),6,-2,19014*,0,-1,u
CCn1c(SCC(N)=O)nnc1-c1ccco1,-3,-8,2509,0,-8,0
CCOC(=O)COc1ccc(S(=O)(=O)Nc2ccc(C)cc2)cc1,-2,-1,20911*,-2,-3,u
Cc1cc(C(=O)Nc2nnc(C3CCCCC3)s2)no1,-3,0,9531,0,7,0
FC(F)(F)c1ccc2c(c1)n(Cc1ccccc1)c1[n+]2CCCCC1,17,-2,20850*,-2,5,7
